High-throughput results from PubChem BioAssay.
HEK cytotox = Cytotoxic Profiling in HEK 293 Cell Line of Diverse Libraries Using Quantitative High-Throughput Screening | HEK 293 viability, ATP luminescence (CellTiter-Glo), 48-72 h | Potency, µM (titrated, usually from 115 µM), for inactives: at the top dose activity change, negative = cytotoxicity, usual class: inhibitors | hit rate 6.6% among 94,000 | AID 1345083, 2018; also: nearly all actives have a fitted effect of over 60% in size
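qHTS cytotoxicity; HEK 293, 250 cells/well; compound pinned; 48 or 72 hr, 37 degree Celsius, 5% CO2, 95% humidity; CellTiter-Glo, 10 min RT; luminescence (ATP).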
Luciferase inh = Firefly luciferase inhibition profiling of diverse chemical library using quantitative high-throughput screening; Luciferin 4-monooxygenase (Photinus pyralis), P08659; purified P. pyralis luciferase, luminescence, biochemical; Potency, µM (series often up to 115 µM), usual class: inhibitors; hit rate 2.5% among 76,000; AID 1347043, 2019; also: nearly all actives have a fitted effect of over 65% in size
Target sequence (P08659 whole entry, looked up): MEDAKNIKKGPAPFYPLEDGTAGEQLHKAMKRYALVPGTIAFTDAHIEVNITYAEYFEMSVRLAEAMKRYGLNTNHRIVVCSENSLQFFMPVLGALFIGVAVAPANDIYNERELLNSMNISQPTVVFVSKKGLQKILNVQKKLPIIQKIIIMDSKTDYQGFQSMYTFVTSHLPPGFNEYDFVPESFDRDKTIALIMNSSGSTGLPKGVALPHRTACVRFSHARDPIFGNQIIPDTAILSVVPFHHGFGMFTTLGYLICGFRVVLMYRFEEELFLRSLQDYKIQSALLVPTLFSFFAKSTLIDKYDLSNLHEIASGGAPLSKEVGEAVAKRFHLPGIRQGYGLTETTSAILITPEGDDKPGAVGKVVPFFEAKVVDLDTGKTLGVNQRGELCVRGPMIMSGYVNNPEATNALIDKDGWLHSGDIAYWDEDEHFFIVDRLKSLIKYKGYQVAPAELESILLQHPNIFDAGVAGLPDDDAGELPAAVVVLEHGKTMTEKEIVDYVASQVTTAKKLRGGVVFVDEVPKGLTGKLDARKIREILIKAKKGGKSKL
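Luminescence read by CCD imager after adding enzyme (10nM final) to wells holding compound, titrated in qHTS. Substrates 10uM each D-luciferin and ATP; buffer 50mM Tris acetate pH 7.5, 10mM Mg acetate, Tween-20, BSA.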
hNpr1 antagonist = Natriuretic polypeptide receptor (hNpr1) antagonism - Primary qHTS. Atrial natriuretic peptide receptor 1 (Homo sapiens), P16066. HEK293 hNpr1 GloSensor cGMP, ANP-stimulated luminescence. Potency, µM (titrated, usually from 46.3 µM), inactives show at the highest dose activity change, negative = inhibition, usual class: inhibitors. hit rate 1.6% among 76,000. AID 1347048, 2019; calls by dose curve; also: nearly all actives have a fitted effect of over 60% in size
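HEK293 cells stably expressing human Npr1 and cGMP GloSensor pGS-40F, loaded 2 h with 2% GloSensor reagent, given compound 30 min at room temperature. Luminescence read before and 20 min after 0.1 nM hNppA.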
NIH3T3 tox = Cytotoxic Profiling in NIH 3T3 Cell Line of Diverse Libraries Using Quantitative High-Throughput Screening; Potency, µM (doses to about 96.7 µM), without a hit: at the top dose activity change, negative = cytotoxicity, most hits filed as inhibitors; NIH 3T3 viability, CellTiter-Glo ATP luminescence, 48-72 h; AID 1345082, 2018; hit rate 4.3% among 94,000; also: nearly all actives have a fitted effect of over 55% in size
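Mouse fibroblast NIH 3T3 cells, 400 per well, received compound via pintool and were incubated for 48 or 72 hr prior to CellTiter-Glo ATP luminescence measurement.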
* hit, by the source's call; i = inactive; ? = inconclusive; / = not tested or not shown; [ ] = dose if it differs, or a comment. An excerpt weighted towards active compounds, which were near 11% of everything screened. Unless noted, calls follow the shape of the dose curve; as a rule, active = well fitted curve in the direction sought with a large enough effect; inconclusive = small, poorly fitted or top-dose-only effect, or another doubt; inactive = no such curve, though single readings can be large; an effect the other way counts as inactive or inconclusive. % is scaled to controls: 0 for no effect and ±100 for the full control effect; potency is read from the fitted curve at half-maximal effect.

SMILES | HEK cytotox | Luciferase inh | hNpr1 antagonist | NIH3T3 tox
COCCN1CCCCCC(O)c2cc(C(=O)Nc3cc(C)ccc3OC)ccc21 (stereo not drawn) | 45µM* | ? | -2% | ?
COc1ccc(-c2ccc3nnc(CNC(=O)c4ccccc4F)n3n2)cc1 | -23% | i | 20% | -21%
O=C(NC1CCCN(c2cc(-c3ccccc3)[nH]n2)C1)c1ccc(Cl)cc1 (stereo not drawn) | ? | i | -11% | ?
C[C@@H](NC(=O)N1CCOC[C@H]1c1ncc(-c2ccc(Cl)cc2)[nH]1)c1ccccc1 | ? | i | -20%[70.6 µM] | 100µM*
CC(=O)N[C@H]1CO[C@H]2[C@@H]1OC[C@@H]2Nc1nccc(-c2cccc(F)c2)n1 | ? | i | ? | -28%[174 µM]
CCc1nc2c(c(-c3ccc(Cl)cc3)n1)CCN(C(=O)c1ccccc1)CC2 | ? | i | 0% | -24%
CCOC(=O)C1CCCN(C(=O)C2CC(c3ccc(CC)cc3)CN(C(=O)c3ccoc3)C2)C1 (stereo not drawn) | 45µM* | i | 0% | ?
CC(C)CNC(=O)C1CCc2nnc(-c3cccc(C(F)(F)F)c3)n21 (stereo not drawn) | -23% | / | / | -15%
COC(=O)c1sccc1NC(=O)N1CCCC1c1noc(COc2ccc(F)cc2)n1 (stereo not drawn) | ? | i | 0% | ?
O=C(Nc1cccnc1)[C@@H]1C[C@@H](c2ccc(F)cc2)N(Cc2ccccc2)C1 | ? | i | ? | 79µM*
COc1ccc(-c2cc(N3CCC(NC(=O)CCc4ccccc4OC)CC3)n[nH]2)cc1 | ? | i | -3% | ?
Cc1nc(N2CCCCC2)n(CC(=O)Nc2cccc(Cl)c2)c(=O)c1C | ? | i | -7% | ?
Cc1noc2c(NC3CCC(O)CC3)cc(-c3cccs3)nc12 (stereo not drawn) | ? | i | 0%[70.6 µM] | 28µM*
Cc1ccccc1NCc1nc2c(n1Cc1ccccc1)C(=O)N(C)CCN2 | ? | i | -22%[70.6 µM] | -13%[138 µM]
CC1(COc2ccccc2)COc2ccc(C(=O)NCCc3ccccc3)cc2N1 (stereo not drawn) | ? | i | -5%[70.6 µM] | ?
COCCNC(=O)[C@H]1C[C@H](Oc2ccccc2)CN1Cc1cn(C)c2ccccc12 | 40µM* | i | 8% | -27%
COc1ccc(Nc2ccc3c(n2)CN(Cc2ccc(F)cc2)C(=O)CO3)cn1 | 89µM* | i | -23%[70.6 µM] | ?
Cc1nn(-c2ccccc2)c2c1C(C)N(C1CCN(C(=O)c3ccccc3)CC1)C2=O (stereo not drawn) | 35µM* | / | / | ?
Cc1noc(C)c1CN1CCC2(CC1)CC(C(=O)N1CCOCC1)N(C)C2 (stereo not drawn) | 3% | / | / | -27%
COc1ccc(NC(=O)c2c(-c3cnn(C)c3NCc3ccccc3)noc2C)cc1 | ? | i | -6%[70.6 µM] | 11µM*
COc1ccc(C(=O)Nc2ccc(-c3noc([C@@H]4CCCN4Cc4ccncc4)n3)cn2)cc1 | ? | ? | 13µM* | ?
Cc1nn(-c2ccccc2)c2c1C(C)N(C1CCN(C(=O)c3cccc(C(F)(F)F)c3)CC1)C2=O (stereo not drawn) | 45µM* | / | / | ?
NC(=O)Cn1ccc2cc(OCC3CCN(c4cc(NC5CC5)ncn4)CC3)cnc21 | 25µM* | ? | 18µM* | ?
CCCNC(=O)C(C)(C)Oc1nn(Cc2ccccc2)c2ccc(COC)cc12 | ? | i | -5%[70.6 µM] | ?
O=C(c1cc(Cl)ccc1F)N1CCN(c2cc(-c3ccccc3)[nH]n2)CC1 | ? | i | -20% | ?
SMILES | HEK cytotox | Luciferase inh | hNpr1 antagonist | NIH3T3 tox
CC(C)c1noc(-c2cccn3c(CNC(=O)c4nccc5ccccc45)nnc23)n1 | 0% | i | 3% | -17%
O=C(c1ccsc1)N1CC(Oc2ccc(-c3nc(-c4ccccc4)no3)cc2)C1 | -30% | 28µM* | 2% | -5%
COc1ccc(Nc2ccnc(N3CCN(C(=O)c4ccc(C)cc4)CC3)n2)cc1 | 13µM* | / | / | 32µM*
O=C(Nc1ccc2c(c1)OCCO2)N1CCC(Cc2noc(C3CCOCC3)n2)C1 (stereo not drawn) | -7% | 18µM* | -13% | -35%
COc1ccc(-c2cc(N3CCC(NC(=O)C4COc5ccccc5O4)CC3)n[nH]2)cc1 (stereo not drawn) | ? | i | -22% | ?
c1ccc(Nc2cnc3ccc(N4CCOCC4)nn23)cc1 | 112µM* | i | -17%[70.6 µM] | ?
COc1ccc(OC)c(NC(=O)Cn2cccc2-c2nc(-c3ccc4c(c3)OCO4)no2)c1 | 35µM* | i | -13% | ?
